Sm TGR block: qHTS Assay for the Inhibitors of Schistosoma Mansoni Peroxiredoxins; purified TGR, DTNB reduction, TNB absorbance 405 nm; Schistosoma mansoni thioredoxin glutathione reductase (TGR), Q962Y6; Potency, µM (titrated, usually from 114 µM), for inactives: top-dose activity change, negative = inhibition, actives largely listed as inhibitors; AID 485364, 2010; hit rate 3% among 360,000; active = well fitted inhibition curve with a large enough effect; inconclusive = small, poorly fitted or top-dose-only effect; inactive = no such curve, though single readings can be large or run the other way; also: potency is read from the fitted curve at half-maximal effect; % is scaled to controls: 0 for no effect and ±100 for the full control effect; nearly all actives have a fitted effect of over 60% in size
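First, TGR (20 nM dispensed) and NADPH were mixed with compound. Second, a 15 min room-temperature incubation followed. Third, further NADPH and then DTNB were added to start the reaction. Finally, TNB absorbance was monitored kinetically.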
Shiga inhibitor: A qHTS for Small Molecule Inhibitors of Shiga Toxin | hit rate 9.2% among 290,000 | inhibition, % at 38.7 µM | Vero cells, Shiga toxin protein synthesis inhibition reporter | AID 2315, 2010; in the data active = inhibition mostly above about 28%, no sharp cut-off; inactive = mostly below about 43%; also: 0% is about no effect
CHX counter: Cycloheximide Counterscreen for Small Molecule Inhibitors of Shiga Toxin; cell reporter, cycloheximide protein synthesis inhibition counterscreen; hit rate 12% among 300,000; AID 2314, 2010; max response, %; in the data active = max response mostly above about 13%, no sharp cut-off; inactive = mostly below about 14%; also: read at 38.3 µM for the half of the compounds with a filed dose; 0% is about no effect
FMDV antiviral: High Throughput Screening for Foot and Mouth Disease Virus Antivirals; hit rate 1.2% among 410,000; Potency, µM (series often up to 57.9 µM), for inactives: at the top dose activity change, negative = inhibition, actives largely listed as inhibitors; FMDV antiviral cell-based qHTS; calls by dose curve; tested in HEK293T cells; also: read-out not given here; potency is read from the fitted curve at half-maximal effect; % is scaled to controls: 0 for no effect and ±100 for the full control effect; nearly all actives have a fitted effect of over 45% in size
An asterisk follows results filed as active. Hits are enriched below; roughly 12% of the tested compounds scored in any of these assays.

For O=c1cc(Nc2ccc3c(c2)OCCO3)[nH]c(=O)n1Cc1ccc(F)cc1 the results were Sm TGR block 6%, Shiga inhibitor 49* and CHX counter 29*.
`Cn1cnc(S(=O)(=O)N2CCCC(C(=O)Nc3ccc(OC(F)(F)F)cc3)C2)c1` (stereo not given) gave Sm TGR block 3% and FMDV antiviral -5%.
For C/C(=N\NC(=O)C1CC1)c1ccc2c(c1)OCCO2 the results were Sm TGR block 6%, Shiga inhibitor 44, CHX counter 28* and FMDV antiviral 47%.
Screening CN(CC(=O)NC1CCCCCC1)S(=O)(=O)c1ccccc1 returned Sm TGR block -8%, Shiga inhibitor 34*, CHX counter 12* and FMDV antiviral 29%.
Cc1cccc(Nc2ncnc3onc(-c4ccc(F)cc4)c23)c1C was read as Sm TGR block -1%, Shiga inhibitor -5, CHX counter 1 and FMDV antiviral -24%.
Screening Cc1cccc(CCNC(=O)c2sc3nc4n(c(=O)c3c2C)CCCC4)c1 returned Sm TGR block -27% and FMDV antiviral 5%.
`C=CCc1ccc(OCC(O)CN2CCC(Cc3ccccc3)CC2)c(OC)c1` (stereo not given) gave Sm TGR block 50µM*, Shiga inhibitor -8, CHX counter 8 and FMDV antiviral -18%.
Screening COc1cc(C(=O)Nc2nnc(S(=O)(=O)N(C)c3ccccc3)s2)cc(OC)c1OC returned Sm TGR block 0% and FMDV antiviral -2%.
For COc1cccc(OCc2cc(C(=O)N3CCN(C(C)=O)CC3)no2)c1 the results were Sm TGR block -11%, Shiga inhibitor 104*, CHX counter 60* and FMDV antiviral 72%.
Screening COc1ccc(N(C)C(=O)c2cc3c(s2)-c2ccccc2OC3)c(OC)c1 returned Sm TGR block 0%, Shiga inhibitor 2, CHX counter -2 and FMDV antiviral -19%.
Cc1ccc(NC(=O)CC(=O)Nc2ccc(C)cc2C)c(C)c1 was read as Sm TGR block 10%, Shiga inhibitor 3, CHX counter 7 and FMDV antiviral -1%.
Cc1c(-c2ccccc2)n[nH]c1C(=O)NN was read as Sm TGR block 0%, Shiga inhibitor 97*, CHX counter 43* and FMDV antiviral 49%.
Cc1cc(NC(=O)c2ccc3nccnc3c2)ccc1Br was read as FMDV antiviral -31%.
Screening CCc1ccc(-c2nc(CS(=O)CC(=O)NC3CCCCCC3)c(C)o2)cc1 (stereo not given) returned Sm TGR block 7.9µM*, Shiga inhibitor 15, CHX counter 14* and FMDV antiviral 11%.
N/C(=N\OC(=O)N1CCOCC1)c1ccccc1 was read as Sm TGR block 8%, Shiga inhibitor 32 and CHX counter 23*.
For Cc1cc(C(=O)N/N=C/c2sccc2C)no1 the results were Sm TGR block -6%, Shiga inhibitor 43*, CHX counter 27* and FMDV antiviral 104%.
Cc1ccc(NC(=O)CSc2nnc(C)n3c2cc2sccc23)c(C)c1 was read as Sm TGR block 1% and FMDV antiviral -11%.
Screening OC1OC[C@@H](O)[C@@H](O)[C@@H]1O (stereo not given in full) returned Shiga inhibitor -13 and CHX counter -5.
Cc1ccccc1OCc1nc2ccccc2c(=O)n1/N=C/c1ccco1 was read as Sm TGR block 40µM*, Shiga inhibitor 64*, CHX counter 33* and FMDV antiviral -12%.
For CCc1ccc(CNC(=O)c2ccc(NC(=O)N3CCSc4ncccc43)cc2)cc1 the results were Sm TGR block -5% and FMDV antiviral -13%.
`Cn1cccc1C(=O)NCCc1ccccc1` gave Sm TGR block 0%, Shiga inhibitor 51*, CHX counter 23* and FMDV antiviral inconclusive.
O=C(N/N=C/CCc1ccccc1)C1CCCCC1 was read as Sm TGR block -1%, Shiga inhibitor 26, CHX counter 8 and FMDV antiviral -27%.
For Cc1c(Cl)ccc2sc(NC(=O)C3CC3)nc12 the results were Sm TGR block 4%, Shiga inhibitor 28*, CHX counter 18* and FMDV antiviral -5%.
Screening CC(=O)Nc1ccc(C(=O)CCl)cc1 returned Sm TGR block 13µM* and FMDV antiviral 28µM*.
Cn1cc(-c2cc3n(n2)CCC(=O)N3CCCC(=O)Nc2ccccc2Cl)c2ccccc21 was read as Sm TGR block -1% and FMDV antiviral -27%.
Screening c1ccc2c(Cn3ccnc3)c[nH]c2c1 returned Sm TGR block -4%, Shiga inhibitor -13, CHX counter -1 and FMDV antiviral -5%.
COc1cc(/C=N/NC(=O)c2ccc3c(c2)OCCO3)c(Br)c(Br)c1O was read as Sm TGR block inconclusive, Shiga inhibitor 30, CHX counter 32* and FMDV antiviral 13%.
`Cc1ccc(C(=O)N/N=C2\CC3CC=CC23)c(C)c1` (stereo not given) gave Sm TGR block -8%, Shiga inhibitor 133*, CHX counter 63* and FMDV antiviral 29%.
COc1ccc(N(C(=O)c2cccc(C)c2)S(=O)(=O)c2ccc3c(c2)n(C)c(=O)n3C)cc1 was read as Sm TGR block 4% and FMDV antiviral 0.028µM*.
Screening COc1ccc(-c2cn3c(n2)sc2cc(C(=O)Nc4cc(Cl)ccc4C)ccc23)cc1 returned Sm TGR block 5% and FMDV antiviral 35%.
CCOc1ccc2nc(NC(=O)CS(=O)(=O)c3ccc(C)cc3)sc2c1 was read as Sm TGR block -28%, Shiga inhibitor 20, CHX counter 25 and FMDV antiviral -6%.
CCc1ccc(-n2nc(C)c3c(C(=O)Nc4cccc(C(F)(F)F)c4)cc(C)nc32)cc1 was read as Sm TGR block 1% and FMDV antiviral inconclusive.
O=C(CN1CC(=O)Oc2ccccc21)OCC(=O)c1cccc(Br)c1 was read as Sm TGR block inconclusive, Shiga inhibitor 55, CHX counter 18* and FMDV antiviral -18%.
`CC1=CC(c2ccc(Cl)cc2)n2nc(NS(=O)(=O)c3ccc(C)cc3)nc2N1` (stereo not given) gave Sm TGR block 32µM*, Shiga inhibitor -12, CHX counter 2 and FMDV antiviral -8%.
`O=[N+]([O-])c1ccc(C2=NCCO2)cc1` gave Sm TGR block 11%, Shiga inhibitor 74*, CHX counter 39* and FMDV antiviral -1%.
Screening C/C(=N\NC(=O)c1c(Cl)cnn1C)c1cccc(NC(=O)c2ccc(C)cc2)c1 returned Sm TGR block 0%, Shiga inhibitor 109*, CHX counter 21* and FMDV antiviral 2%.
Screening O=c1c2ccccc2nc(-c2ccco2)n1/N=C/c1ccccc1O returned Sm TGR block -19%, Shiga inhibitor -32, CHX counter 2 and FMDV antiviral -2%.
Screening Cc1ccc(S(=O)(=O)Oc2cccc(N3C(=O)C4CC=CCC4C3=O)c2)cc1 (stereo not given) returned Sm TGR block -14%, Shiga inhibitor -34, CHX counter 1 and FMDV antiviral -19%.
